Experimental data as given in PubChem BioAssay AID504334 (NMMLSC, 2011).
Unmarked numbers belong to inactive results.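 The calls were made as follows: active = response relative to DMSO over 150%; inconclusive = yeast strain with under 70 recorded events; inactive = the rest.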

assay: yeast AGP1-GFP fluorescence change, single-dose confirmation – cell-based, flow cytometry, S. cerevisiae, cherry pick set 3 (AID 504334);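 also: median GFP fluorescence per well by flow cytometry over the all cells gate; ratio of sample to mean DMSO control signal so DMSO = 100% not 0%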; conditions: S. cerevisiae AGP1-GFP strain, 3 h, at 10 µM, active compounds read high

Row | SMILES | percent response vs DMSO
1 | CN(C)C(=O)Oc1ccc(Cl)c2cccnc12 | 93.4%
2 | C/C(O)=C(\C#N)C(=O)Nc1cc(Br)ccc1Br | 100%
3 | Cc1ccc2c(c1N)C(=O)c1ccccc1C2=O | 105%
4 | CN(C)C(=O)Oc1ccnc2cc(Cl)ccc12 | 104%
5 | CN1CCN(c2ncnc3ccc(Br)cc23)CC1 | 103%
6 | CCN1CCN(c2ncnc3ccc(Br)cc23)CC1 | 99.8%
